Laboratory results from PubChem BioAssay (NCI).
This is part of a sample that, as a whole, favours compounds with a hit. Of some 83,000 tested, about 20% had one in any assay.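 96-well plates, one dose, 48 hours. Percent growth reported; active if below 10.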 Active and inactive are the calls of the source.

These compounds were tested on NCI/ADR-RES ovarian (assay: NCI-60 one-dose screen, 48 h (100 = growth as untreated, 0 = no growth, -100 = all killed)). Settings: 10 µM.

| Structure (SMILES) | growth |
| --- | --- |
| OCC1OC(n2ccc3c(NO)ncnc32)C(O)C1O (stereo unspecified) | -53.5% (active) |
| C[C@]12CC[C@@H]3c4ccc(OS(=O)(=O)O)cc4CC[C@H]3[C@@H]1CC[C@@H]2NS(=O)(=O)c1ccc(-c2ccccc2)cc1 | 58.5% (inactive) |
| CCN1CCN(CCC(=O)Nc2cccc(-n3cc(-c4ccncc4)c(-c4ccc(Cl)c(OC)c4)n3)c2)CC1 | 15.2% (inactive) |
| COc1ccc(-c2nnc(SCC(=O)Nc3ccc(C(=O)/C=C/c4ccccc4)cc3)n2-c2ccccc2)cc1OC | 88.3% (inactive) |

What follows are compounds tested on T-47D breast in the same assay as above. Settings: 10 µM.

| Structure (SMILES) | growth |
| --- | --- |
| COc1ccc(-c2onc(N)c2-c2cc(OC)c3c(c2)OCO3)cc1 | 19.3% (inactive) |
| C[C@]12CC[C@@H]3c4ccc(O)cc4CC[C@H]3[C@@H]1CC[C@@H]2NS(=O)(=O)c1ccc(C(F)(F)F)cc1 | 25% (inactive) |
| O=C(CSc1nnc(-c2ccc(Cl)cc2)o1)Nc1ccc(C(=O)/C=C/c2ccc(Cl)cc2)cc1 | 98.6% (inactive) |
| Cc1cc(CCNC=O)c(C)c2c1sc1ccccc12 | 92.8% (inactive) |
| COc1cc2cc(Oc3ccc(NC(=O)c4ccc(Cl)c(C(F)(F)F)c4)cc3)c(C)nc2cc1OC | 82.8% (inactive) |
| CC(C)(C)c1ccc(S(=O)(=O)N[C@H]2CC[C@H]3[C@@H]4CCc5cc(O)ccc5[C@H]4CC[C@]23C)cc1 | 26.2% (inactive) |
| COc1cc2cc(Oc3ccc(NC(=O)c4cccc(C(F)(F)F)c4)cc3)c(C)nc2cc1OC | 91.6% (inactive) |
| COc1ccc(/C=C2\CCCC3=C2NC(N)=NC3c2ccc(OC)c(OC)c2)cc1OC (stereo unspecified) | 78.6% (inactive) |
| Cc1c(Cl)cccc1NC(=O)CN1CCOCC1 | 96.1% (inactive) |
| CC(C)(C)OC(=O)N1CCc2c(sc3ncnc(N/N=C/c4ccc(Br)cc4)c23)C1 | 34.2% (inactive) |
| CCCCc1oc2ccccc2c1C(=O)c1cc(I)c(OCCN(CC)CC)c(I)c1 | 7% (active) |
| CCc1c2c(nc3ccc(OC(=O)N4CCC(N5CCCCC5)CC4)cc13)-c1cc3c(c(=O)n1C2)COC(=O)[C@]3(O)CC | 25.1% (inactive) |
| NS(=O)(=O)Oc1ccc(-c2ccc3sccc3c2)cc1 | 105% (inactive) |
| O=C(Nc1ccc(OS(=O)(=O)c2ccccc2)cc1)C1CCCCC1 | 85.4% (inactive) |
| S=c1cnc2ccccc2[nH]1 | 81.9% (inactive) |
| COc1cc(-c2nn(-c3cccc(NC(=O)NCCNC(=O)c4cccc(C(F)(F)F)c4)c3)cc2-c2ccncc2)ccc1Cl | 52.7% (inactive) |

| Structure (SMILES) | growth |
| --- | --- |
| C[C@@H](O)[C@H]1C(=O)N2C(C(=O)O)=C(SCCN=CN)C[C@H]12 | -6.42% (active) |
| CC[C@@H](C(=O)[C@@H](C)[C@@H](O)[C@H](C)[C@@H]1O[C@@H]([C@@H](CC)C(=O)O)CC[C@@H]1C)C1O[C@]2(C=CC(=O)[C@]3(CC[C@@](C)([C@H]4CC[C@](O)(CC)[C@H](C)O4)O3)O2)[C@H](C)C[C@@H]1C (stereo partly specified) | 26.1% (inactive) |
| CCC(c1ccc(OC)cc1)C(CC)c1ccc(O)c(CN2CCN(C)CC2)c1 (stereo unspecified) | 39.1% (inactive) |
| COc1ccc(C(=O)N2C=Cc3ccccc3C2C#N)cc1 (stereo unspecified) | 90.8% (inactive) |
| Cc1cc(SC#N)cc(C(C)(C)C)c1O | 80% (inactive) |
| COc1ccc(-c2n[nH]nc2-c2cc(OC)c3c(c2OC)OCO3)cc1 | 27.9% (inactive) |
| CN1C(C(=O)Nc2ccccn2)=C(O)c2sc(Cl)cc2S1(=O)=O | 92.6% (inactive) |
| Clc1ccc2c(c1)C(N1CCNCC1)=Nc1ccccc1O2 | 35.2% (inactive) |
| CC(C)(C)c1ccc(S(=O)(=O)N[C@H]2CC[C@H]3[C@@H]4CCc5cc(O)c([N+](=O)[O-])cc5[C@H]4CC[C@]23C)cc1 | 46.6% (inactive) |
| COc1cc(-c2csc(NC(=O)Nc3ccc(Cl)c(C(F)(F)F)c3)n2)cc(OC)c1OC | -9.38% (active) |
| Brc1ccc2c(c1)-c1ccccc1C1=NCCN12 | -0.518% (active) |
| CC(C)N(CCOc1cccc(-c2nc3sccn3c2-c2ccnc(S(C)(=O)=O)n2)c1)C(C)C | 88.3% (inactive) |
| Cc1ccc(/C=C/C(=O)C(=O)/C=C/c2ccc(C)cc2)cc1 | 92.4% (inactive) |
| O=C(Nc1cc(Cl)cc2c1-c1ccc(Cl)cc1C2O)C(Cl)Cl (stereo unspecified) | 54.1% (inactive) |
| COc1cc(Cc2cc(-c3ccccc3)n[nH]c2=O)cc(OC)c1OC | 40.5% (inactive) |
| Cc1cc(C(C#N)c2ccc(Cl)cc2)c(Cl)cc1NC(=O)c1cc(I)cc(I)c1O (stereo unspecified) | 66.4% (inactive) |
